Consider 19 molecules from the antibiotic and cytotoxicity screens of Wong et al. (2023).

The campaign covered roughly 39,000 compounds. About 500 (1.3%) were called active. Shown is part of a subset that was picked to be rich in actives.

For the test, the system named is S. aureus RN4220. The test is described as follows: growth inhibition call (relative growth <= 0.2). The conditions noted are these: 50 µM.
As to `CO[C@@H]1CN(C)C(=O)c2cc(NS(=O)(=O)CC(F)(F)F)ccc2OC[C@H](C)N(Cc2ccccn2)C[C@H]1C`, the growth inhibition call is “inactive”.
As to `CO[C@@H]1[C@@H](OC(=O)c2ccc(C)[nH]2)[C@@H](O)[C@@H](Oc2ccc3c(c2C)OC(=O)[C@H](NC(=O)c2[nH]cc(CC(=O)Nc4cc5ccc(O[C@@H]6OC(C)(C)[C@H](OC)[C@@H](OC(=O)c7ccc(C)[nH]7)[C@H]6O)c(C)c5oc4=O)c2C)C3)CC1(C)C`, the growth inhibition call is “inactive”.
To `Cc1ccc(S(=O)(=O)N(C)C[C@H]2OCCCC[C@H](C)Oc3ccc(NC(=O)Nc4c(C)noc4C)cc3C(=O)N([C@H](C)CO)C[C@@H]2C)cc1` belongs “inactive”; to `COc1ccccc1CNC(=O)C[C@H]1C[C@H]2c3cc(NC(=O)NC4CCCC4)ccc3O[C@H]2[C@H](CO)O1`, “inactive”; to `CC(C)[N+]1(C)C2CCC1CC(OC(=O)C(CO)c1ccccc1)C2.[Br-]` (centres undefined), “inactive”.
`C[C@H]1CN([C@@H](C)CO)C(=O)c2cccc(NC(=O)NC3CCCCC3)c2O[C@H]1CN(C)C(=O)Nc1ccc(C(F)(F)F)cc1`: the growth inhibition call is “inactive”.
Take `COc1ccccc1CNC(=O)C[C@@H]1CC[C@@H]2[C@H](COC[C@H](O)CN2C(=O)Nc2ccc(Cl)cc2)O1`: the growth inhibition call was “inactive”.
In the case of `FC(F)(F)c1cc(NC(=S)Nc2ccc(Br)cc2-c2nn[nH]n2)cc(C(F)(F)F)c1`, the growth inhibition call was “active”.
`C[C@@H]1CN([C@@H](C)CO)C(=O)c2cccc(NS(C)(=O)=O)c2O[C@H]1CN(C)C(=O)Nc1ccc(C(F)(F)F)cc1`: the growth inhibition call was “active”.
As for `NC(=O)[C@H]1[C@@H]2C(=O)O[C@@H](c3ccccc3)[C@@H](c3ccccc3)N2[C@@H](c2ccccc2OCCO)[C@]12C(=O)Nc1ccc(C#CC3=CCCCC3)cc12`, the growth inhibition call is “inactive”.
To `COc1ccccc1CNC(=O)C[C@H]1CC[C@@H]2[C@H](COC[C@@H](O)CN2C(=O)Nc2ccc(Cl)cc2)O1` belongs “active”.
In the case of `COc1ccc2c3c([nH]c2c1)[C@@H](CO)N(Cc1ccc(cc1)Cl)C[C@]13CN(CCc2ccccc2)C1`, the growth inhibition call is “active”.
In the case of `Cc1nc2c(=O)n(C)c(=O)n(C)c2nc1Cl`, the growth inhibition call is “active”.
`C[C@@H]1CN([C@H](C)CO)C(=O)c2cc(NC(=O)c3ccncc3)ccc2O[C@@H]1CN(C)Cc1ccncc1`: the growth inhibition call was “inactive”.
As to `COc1cc(O)c(C(=O)O)c(O)c1`, the growth inhibition call was “inactive”.
For the molecule `N[C@@H]1[C@H]2CN(c3nc4c(cc3F)c(=O)c(C(=O)O)cn4-c3ccc(F)cc3F)C[C@@H]12`, the growth inhibition call was “active”.
Next, `CC1COc2c(C3(N)CC3)c(F)cc3c(=O)c(C(=O)O)cn1c23.CS(=O)(=O)O` (centres undefined): “inactive”; `COc1ccc2c3c(n(c2c1)C)[C@H](CO)N(CC1CCOCC1)C[C@]13CN(C1)C(=O)Cc1cccnc1`: “inactive”; `C[C@@H]1CCCCO[C@H](CN(C)C(=O)NC2CCCCC2)[C@H](C)CN([C@@H](C)CO)C(=O)c2cc(NS(=O)(=O)c3ccc(F)cc3)ccc2O1`: “inactive”.
